In the library only some 12% were active in any assay of this set; here they are far more common.
BAZ2B inh: qHTS Assay for Inhibitors of BAZ2B; Bromodomain adjacent to zinc finger domain protein 2B (Homo sapiens), Q9UIF8; AlphaScreen BAZ2B-H3K14Ac peptide displacement; Potency, µM (doses to about 114 µM), inactives show at the top dose activity change, negative = inhibition, hits mostly inhibitors; 360,000 compounds, 4.4% hits; further: on the % scale 0 is the no-effect control and ±100 the full control effect; nearly all actives have a fitted effect of over 60% in size
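Compounds, titrated to a top concentration of 110 uM, were incubated 30 min at room temperature with preformed BAZ2B/acetyl-K14 H3 peptide complex (50 nM each). Proximity signal was measured by AlphaScreen after 20 min with beads.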
L3MBTL1 inh: qHTS Assay for the Inhibitors of L3MBTL1; Potency, µM (highest dose often 57.1 µM), inactives show at the highest dose activity, negative = inhibition, actives largely listed as inhibitors; 230,000 compounds, 0.66% hits; Lethal(3)malignant brain tumor-like protein 1 (Homo sapiens), Q9Y468; AlphaScreen L3MBTL1–H3K9me1 peptide binding; further: on the % scale 0 is the no-effect control and ±100 the full control effect; nearly all actives have a fitted effect of over 60% in size
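AlphaScreen proximity signal between nickel-chelate acceptor and streptavidin donor beads (final 10 ug/mL) reports binding of 50 nM L3MBTL1 to 75 nM biotin-H3 K9me1 peptide; complex incubated with compounds 30 min at room temperature; cefsulodin titration as control.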
Sfp PPTase inh: qHTS Assay for Inhibitors of Bacillus subtilis Sfp phosphopantetheinyl transferase (PPTase). 4'-phosphopantetheinyl transferase ffp (Bacillus subtilis), Q9F4F7. Biochemical Sfp PPTase activity, qHTS. Potency, µM, inactives show largest response in the series, negative = inhibition, actives largely listed as inhibitors. 310,000 compounds, 3.5% hits;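 further: the enzyme is Sfp with the accession as filed and its product quenches rhodamine fluorescence; 0% = enzyme reaction without inhibitor and -100% = no enzyme wells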
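Sfp 15 nM + cpd, 15 min RT; start w/ rhodamine-CoA 5 uM, BHQ-2-YbbR 12.5 uM (final); 50 mM Hepes pH 7.6, 10 mM MgCl2, 0.01% NP-40, 0.01% BSA; read 525/598 nm at 0 and 30 min.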
G9a block: qHTS Assay for Inhibitors of Histone Lysine Methyltransferase G9a. Histone-lysine N-methyltransferase EHMT2 (Homo sapiens), Q96KQ7. 350,000 compounds, 8.8% hits. G9a H3K9 monomethylation, AlphaScreen, 2 h. Potency, µM (top dose mostly 102 µM), without a hit: top-dose activity, negative = inhibition, actives largely listed as inhibitors; further: on the % scale 0 is the no-effect control and ±100 the full control effect; nearly all actives have a fitted effect of over 75% in size
Target sequence (Q96KQ7 913-1193 limits assumed): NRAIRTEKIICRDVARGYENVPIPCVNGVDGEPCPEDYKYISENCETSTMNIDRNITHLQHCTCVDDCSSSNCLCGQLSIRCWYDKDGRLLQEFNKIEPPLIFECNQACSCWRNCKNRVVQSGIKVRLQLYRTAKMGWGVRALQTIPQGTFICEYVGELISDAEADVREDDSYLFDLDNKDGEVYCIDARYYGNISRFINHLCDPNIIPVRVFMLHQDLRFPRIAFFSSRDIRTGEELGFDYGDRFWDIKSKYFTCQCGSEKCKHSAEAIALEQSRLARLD
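Methyltransferase reactions run at room temperature for 2 h (20 nM enzyme, 500 nM biotin-H3K9 peptide, 20 uM SAM) after a 15 min compound preincubation; product detected by AlphaScreen beads and anti-H3K9me1 antibody.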
JMJD2A Tudor inh: qHTS Assay for Inhibitors of JMJD2A-Tudor Domain; Potency, µM (series often up to 114 µM), for the others: at the top dose activity change, negative = inhibition, usual class: inhibitors; AID 504339, 2011; 390,000 compounds, 4.4% hits; AlphaScreen JMJD2A-Tudor / H3K4me3 peptide binding; Lysine-specific demethylase 4A (Homo sapiens), O75164; further: on the % scale 0 is the no-effect control and ±100 the full control effect; nearly all actives have a fitted effect of over 50% in size
HP1b chromo inh: HTS for Inhibitors of HP1-beta Chromodomain Interactions with Methylated Histone Tails. 390,000 compounds, 0.56% hits. Chromobox protein homolog 1 (Homo sapiens), P83916. Potency, µM (series often up to 114 µM), inactives show at the highest dose activity change, negative = inhibition, hits mostly inhibitors. AlphaScreen HP1-beta / biotin-H3K9me3 peptide binding; further: nearly all actives have a fitted effect of over 70% in size
Target sequence (P83916 whole entry, looked up): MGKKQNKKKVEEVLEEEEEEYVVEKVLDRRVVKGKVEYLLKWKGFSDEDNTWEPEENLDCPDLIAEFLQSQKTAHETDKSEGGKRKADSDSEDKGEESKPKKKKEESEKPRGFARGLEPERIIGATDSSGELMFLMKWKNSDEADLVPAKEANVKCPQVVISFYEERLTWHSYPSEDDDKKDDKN
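AlphaScreen: HP1-beta (50 nM) preformed 30 min with biotin-H3(1-18)K9me3 peptide (50 nM) in PBS pH 7.4, 0.01% Tween-20. Compound added for 30 min at RT, then streptavidin donor/nickel chelate acceptor beads (10 ug/mL) for 30 min.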
* marks the source's active call; other numbers are inactive results; u = inconclusive; x = not tested or not shown; ! = a repeat was not active; [ ] = another dose, or the depositor's remark. The call rests on the fitted dose curve; in most records, active means well fitted curve in the direction sought with a large enough effect; inconclusive means small, poorly fitted or top-dose-only effect, or another doubt; inactive means no such curve, though single readings can be large; an effect the other way counts as inactive or inconclusive. Potency means the concentration at half of the fitted maximal effect.

SMILES | BAZ2B inh | L3MBTL1 inh | Sfp PPTase inh | G9a block | JMJD2A Tudor inh | HP1b chromo inh
CCCCC1=CC2=C(c3ccco3)C(=O)C(C)(OC(=O)c3ccc(OC)cc3)C(=O)C2=CN1CCc1c[nH]c2ccccc12 (centres undefined) | x | x | 7% | x | x | x
CC1CCN(S(=O)(=O)N2CCC(C(=O)NCc3ccccc3Cl)CC2)CC1 | 5% | x | x | 3%[59 µM] | -17% | -12%
Oc1ccc(-c2csc(-c3ccccc3)n2)cc1O | 56µM* | -14% | 56µM* | u | 40µM* | u
COc1ccccc1C1CC(=O)Nc2cc3c(cc21)OCCO3 (centres undefined) | -32% | x | -8% | -36%[59 µM] | -30% | -5%
COc1ccc(CN2CCN(C(=O)c3ccco3)CC2)c(OC)c1OC | x | x | x | x | 25µM* | u
CCc1oc2ccccc2c1C(=O)CCN1CCCCC1 | 8% | -7% | u | 1.4µM* | -22% | 39%
O=C(CC1C(=O)NCCN1Cc1cccc(F)c1)NC1CCCCCC1 (centres undefined) | -15% | x | 5% | u | -1% | 30%
CS(=O)(=O)N(Cc1cccc(CN(C(C(=O)O)c2ccccc2)S(C)(=O)=O)c1)C(C(=O)O)c1ccccc1 (centres undefined) | u | 9% | u | 32µM* | -31% | 36%
Cc1cc(C)c(S(=O)(=O)N2CCN(Cc3nc4ccc(C)cc4o3)CC2)c(C)c1 | -1% | x | x | -2%[12.7 µM] | 2% | 39%
COc1cc(C#Cc2c(-c3cncn3C)n(C)c3ccc(-c4ccc(CN5CCOCC5)cc4)cc23)cc(OC)c1 | x | u | x | x | 8.9µM* | 4%
Cc1ccc(NC(=O)c2c(C)nc3sc(C(=O)Nc4ccc(F)cc4)c(N)c3c2-c2ccccc2Cl)c(C)c1 | 13% | x | x | 8%[59 µM] | 8% | 46%
CCC(=O)Nc1ccc(C(=O)CSc2nnc(-c3ccccc3F)n2C2CC2)cc1 | -2% | -19% | 5% | u | -11% | 31%
COc1ccc(Nc2nc(N)nc(CSC(=S)N3CCN(C)CC3)n2)cc1 | u | -7% | -2% | x | -12% | 24%
Cc1cc(=S)c2cccc(C)c2[nH]1 | -30% | -5% | 35µM* | 56µM* | -20% | -16%
NC(=O)N/N=C/c1ccc(N2CCOCC2)s1 | -36% | -3% | 79µM* | 3.2µM* | -23% | 9%
CN(C)CCCNc1nc(-c2ccccc2)nc2ccccc12 | 8% | -2% | 18% | 79µM* | -16% | 30%
CCN1CCN(C(=O)c2ccc3c(c2)N(Cc2cccc(F)c2)C(=O)c2ccccc2S3)CC1 | -18% | x | x | u | 79µM* | 17%
Cc1ccc(C(=O)N/N=C2\CC3CC=CC23)c(C)c1 (centres undefined) | -8% | 4% | 4% | 20% | -5% | 13%
c1ncc(-c2ccc3c(c2)OCO3)c(NCCc2cnc[nH]2)n1 | x | x | -16% | x | x | x
CCOc1ccc(NC(=O)Nc2cccs2)cc1 | -36% | x | 56µM* | u | -30%[57.1 µM] | -1%
Cn1c(-[n+]2c(-c3ccccc3)cc(-c3ccccc3)cc2-c2ccccc2)nc2c([N+](=O)[O-])cccc21 | -29% | -1% | -13% | 10µM* | -29% | 10%
CCOC(=O)c1ccc(NC(=O)CN2c3ccccc3S(=O)(=O)c3ccccc32)cc1 | -24% | x | x | -8%[59 µM] | -33% | 58%
COc1cccc(NC(=O)Cn2c(=O)n(-c3ccccc3)c(=O)c3c2c2cc(OC)ccc2n3C)c1 | -3% | x | x | 6%[59 µM] | -5% | 33%
Nc1ccc(N=Nc2ccccc2)c2cccnc12 | 7.9µM* | x | -22% | 13µM* | 32µM* | 16µM*
CCC(=O)c1ccccc1OCCCN1CCC(Cc2ccccc2)CC1 | -34% | x | u | 40µM* | 35µM* | u
SMILES | BAZ2B inh | L3MBTL1 inh | Sfp PPTase inh | G9a block | JMJD2A Tudor inh | HP1b chromo inh
Cc1nnc(SCc2nc(-c3ccc(Cl)cc3)no2)n1-c1ccc(F)cc1 | -8% | x | x | -34%[59 µM] | -7% | 22%
CC1(C)Cc2nc3sc4c(NCCO)ncnc4c3cc2CS1 | -20% | -7% | -11% | x | -30% | 8%
O=C(CSCc1ccccc1)Nc1cccc(F)c1 | 4% | 7% | 11% | 9%[59 µM] | 45µM* | 22%
C=CCSc1nnc(NC(=O)C2=COCCO2)s1 | -6% | -3% | x | 35µM* | -12% | 33%
COC(=O)CCC(=O)OC1(C)C(=O)C2=COC(c3ccc(OC)cc3)=CC2=C(Br)C1=O (centres undefined) | 45µM* | x | 12% | u | 32µM* | u
COc1cc(Nc2ncc3c(n2)CCN(Cc2cccc(C)c2)C3)cc(OC)c1 | u | x | x | 1%[12.7 µM] | u | 12%
CC1=NOC(=O)/C1=C/c1ccc2c(c1)OCO2 | u | 11% | 1% | 56µM* | -1% | 33%
COc1cc(/C=C/C(C)=NNc2ccccc2)ccc1O | x | x | x | x | 50µM* | u
O=[N+]([O-])c1ccccc1S(=O)(=O)N1CCN(C2CCN(Cc3ccccc3)CC2)CC1 | -28% | x | -2% | -29% | 0.71µM* | u
Cc1cc(NC(=O)c2cccc(Oc3ccccc3)c2)n[nH]1 | u | x | 6% | -37% | -24% | 39%
COc1ccc(C(=O)N(Cc2sccc2C)C2CCS(=O)(=O)C2)cc1Cl (centres undefined) | -8% | x | x | -16%[59 µM] | -13% | 41%
COc1ccccc1C(C)Nc1ccc(S(=O)(=O)N2CCN(C)CC2)cc1[N+](=O)[O-] (centres undefined) | 40µM* | u | x | u | 35µM* | u
Cn1c(Cc2ccccc2)nnc1SCC(=O)c1ccc(Br)s1 | -8% | -3% | 20µM* | u | -20% | 3%
O=S(=O)(c1ccccc1)N1CCC2(CC1)CN(c1ccncc1)C2 | x | x | -2% | 4%[12.7 µM] | x | x
Cc1ccc(NC(=O)CCC(=O)c2cccs2)cc1 | 3% | x | 14% | 21%[12.7 µM] | -4% | 16%
CCc1ccc(NC(=O)NCCc2c(C)nn(C)c2C)cc1 | 0% | x | x | 24%[59 µM] | 3% | 36%
CCN(CC)c1ccc(C2CC(=O)Nc3cc(OC)c(OC)cc32)cc1 (centres undefined) | 45µM* | u | 2% | u | 50µM* | -48%
CCOc1ncccc1C(=O)OCc1cc(=O)oc2c(C)c(C)ccc12 | 0% | 4% | 1% | 1% | -5% | 20%
CCN(CC)c1nc(C#N)nc(N2CCOCC2)n1 | x | x | x | x | -16%[57.1 µM] | 21%[57 µM]
COC(=O)CCC(=O)OC1(C)C(=O)C2=CN(CCCCO)C(c3ccc(OC)cc3)=CC2=C(Br)C1=O (centres undefined) | u | -18% | -18% | 35µM* | x | x
Cc1cccc(N2CCC(N=CN(C)C)=N2)c1 | -24% | -6% | u | 4µM* | u | 6%
COc1c(O)c(=O)n2c3ccccc3c3ccnc1c32 | 10% | -5% | x | u | u | -10%
Cc1cccc(NC(c2ccccc2C)c2ccc3ccc(C)nc3c2O)n1 (centres undefined) | 22µM* | x | x | u | u | -13%
Cc1cc(-c2cccnc2)c(C#N)c(SCc2cccc(F)c2)n1 | 4% | 15% | 79µM* | 40µM* | -15% | 39%
O=C(Cc1ccc(S(=O)(=O)N2CCOCC2)s1)Nc1ccccc1Br | 71µM* | -9% | -4% | x | u | -6%
C=CC(=O)Nc1sc2c(c1C(N)=O)CCCC2 | 2% | -13% | x | -14%[2.33 µM] | -12% | 21%
